Results as given in PubChem BioAssay (NCI).
This is part of a sample that, as a whole, favours compounds with a hit. Of some 83,000 tested, about 20% had one in any assay.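 For each line, cells grew in 96-well plates with the test compound present at a single concentration for 48 hours.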 Calls of active or inactive are those of the source. Rule for the calls: active = growth percent below 10; inactive = the rest.

What was measured:
Test in all cases: NCI-60 one-dose screen, 48 h (100 = growth as untreated, 0 = no growth, -100 = all killed)
Conditions in all cases: 10 µM
SR leukemia = tested on: SR leukemia
RPMI-8226 leukemia = tested on: RPMI-8226 leukemia
OVCAR-8 ovarian = tested on: OVCAR-8 ovarian
OVCAR-5 ovarian = tested on: OVCAR-5 ovarian
OVCAR-4 ovarian = tested on: OVCAR-4 ovarian
SK-OV-3 ovarian = tested on: SK-OV-3 ovarian
IGROV1 ovarian = tested on: IGROV1 ovarian
OVCAR-3 ovarian = tested on: OVCAR-3 ovarian
HS 578T breast = tested on: HS 578T breast
NCI/ADR-RES ovarian = tested on: NCI/ADR-RES ovarian

Measured: growth

O=C(NO)c1ccc(CNc2nc(-c3ccccc3)c3ccccc3n2)cc1
active: OVCAR-8 ovarian 6.42% | OVCAR-5 ovarian -22.4% | SK-OV-3 ovarian -39.1% | IGROV1 ovarian -46.3% | OVCAR-3 ovarian -11.3% | HS 578T breast 2.21% | NCI/ADR-RES ovarian -44.5%
inactive: SR leukemia 15.7% | RPMI-8226 leukemia 11.3% | OVCAR-4 ovarian 32.9%

CC(=O)Nc1ccc(-c2cn(-c3cccc(C(=O)Nc4ccc(F)c(C(F)(F)F)c4)c3)nn2)cn1
inactive: SR leukemia 34.6% | RPMI-8226 leukemia 66.6% | OVCAR-5 ovarian 89.1% | OVCAR-4 ovarian 13.5% | SK-OV-3 ovarian 90.8% | IGROV1 ovarian 43.2% | OVCAR-3 ovarian 24.9% | NCI/ADR-RES ovarian 86.3%
active: OVCAR-8 ovarian 2.67% | HS 578T breast 7.97%

COc1ccc(NC(=O)Nc2ccc(OCC(=O)N=Nc3c(O)[nH]c4ccc([N+](=O)[O-])cc34)cc2)cc1
inactive: SR leukemia 92.4% | RPMI-8226 leukemia 110% | OVCAR-8 ovarian 37.1% | OVCAR-5 ovarian 124% | OVCAR-4 ovarian 59.8% | SK-OV-3 ovarian 93.9% | IGROV1 ovarian 92.6% | OVCAR-3 ovarian 24.6% | HS 578T breast 39% | NCI/ADR-RES ovarian 91.1%

CCOC(=O)CNC(=O)CN(Cc1ccccc1)C(=O)[C@@]1(C)CCC[C@]2(C)[C@H]3CC4C(C(C)C)=C[C@]3(CC[C@H]21)[C@@H]1C(=O)CCC(=O)[C@H]41
inactive: RPMI-8226 leukemia 19.8% | OVCAR-8 ovarian 58.3% | OVCAR-5 ovarian 97.8% | OVCAR-4 ovarian 49.4% | SK-OV-3 ovarian 96.6% | IGROV1 ovarian 18.2% | OVCAR-3 ovarian 61.1% | HS 578T breast 52.6% | NCI/ADR-RES ovarian 47.9%
active: SR leukemia 8.03%

N#Cc1ccc(-c2nn(-c3ccc(C(=O)O)cc3)cc2CNc2cc(Cl)cc(Cl)c2)cc1
inactive: SR leukemia 36.5% | RPMI-8226 leukemia 21.6% | OVCAR-8 ovarian 47.6% | OVCAR-5 ovarian 84% | OVCAR-4 ovarian 65.4% | SK-OV-3 ovarian 126% | IGROV1 ovarian 52.5% | OVCAR-3 ovarian 45.7% | HS 578T breast 50.2% | NCI/ADR-RES ovarian 17.2%

COc1ccc2[nH]cc(/C=N/Nc3cccc(Cl)n3)c2c1
active: RPMI-8226 leukemia -0.856% | IGROV1 ovarian 5.42%
inactive: SR leukemia 17.1% | OVCAR-8 ovarian 57.9% | OVCAR-5 ovarian 77.4% | OVCAR-4 ovarian 59.8% | SK-OV-3 ovarian 91.4% | OVCAR-3 ovarian 17.4% | HS 578T breast 49.9% | NCI/ADR-RES ovarian 22.2%

O=C(Nc1nc2ccccc2s1)c1ccc(Br)cc1
inactive: SR leukemia 80.1% | RPMI-8226 leukemia 64.2% | OVCAR-8 ovarian 98.5% | OVCAR-5 ovarian 92.9% | OVCAR-4 ovarian 80.6% | SK-OV-3 ovarian 104% | IGROV1 ovarian 75.1% | OVCAR-3 ovarian 111% | HS 578T breast 95.5% | NCI/ADR-RES ovarian 76.7%

Nc1nc(Nc2ccc(Cl)cc2)nn1Cc1cccc(Br)c1
inactive: SR leukemia 30.6% | RPMI-8226 leukemia 29.1% | OVCAR-8 ovarian 54.9% | OVCAR-5 ovarian 49.7% | OVCAR-4 ovarian 46.8% | SK-OV-3 ovarian 47.2% | IGROV1 ovarian 13% | OVCAR-3 ovarian 47.7% | HS 578T breast 18.2% | NCI/ADR-RES ovarian 25.7%

COc1ccc(NC(=O)Cn2c(/C=C/c3ccc(N(C)C)cc3)nc3ccccc3c2=O)cc1
inactive: SR leukemia 72.5% | RPMI-8226 leukemia 57.1% | OVCAR-8 ovarian 21% | OVCAR-5 ovarian 66.4% | OVCAR-4 ovarian 58.7% | SK-OV-3 ovarian 24.7% | IGROV1 ovarian 47.2% | OVCAR-3 ovarian 26.9% | HS 578T breast 65.7% | NCI/ADR-RES ovarian 32.2%

O=[N+]([O-])c1ccc(-c2nc(-c3ccccc3)c(-c3ccccc3)n2-c2ccc(S(=O)(=O)Nc3ncccn3)cc2)cc1
inactive: SR leukemia 45% | RPMI-8226 leukemia 33% | OVCAR-8 ovarian 54.5% | OVCAR-5 ovarian 72.8% | OVCAR-4 ovarian 66.7% | SK-OV-3 ovarian 104% | IGROV1 ovarian 74.3% | OVCAR-3 ovarian 51.7% | HS 578T breast 37.3% | NCI/ADR-RES ovarian 42.4%

Cc1cc2nc3c4ccccc4n(CCO)c3nc2cc1C
inactive: SR leukemia 27.2% | RPMI-8226 leukemia 93% | OVCAR-8 ovarian 72.7% | OVCAR-5 ovarian 103% | SK-OV-3 ovarian 81.7% | IGROV1 ovarian 58.4% | OVCAR-3 ovarian 78.7% | HS 578T breast 48.3% | NCI/ADR-RES ovarian 62.3%
active: OVCAR-4 ovarian -43.7%

Cc1ccc(/C=C/C(=O)c2ccc(S(=O)(=O)NCCNc3nc(Nc4ccc(F)cc4)nc(N(C)C)n3)cc2)cc1
active: SR leukemia 1.14% | RPMI-8226 leukemia 4.72% | OVCAR-8 ovarian 3.72% | OVCAR-3 ovarian -55.9%
inactive: OVCAR-5 ovarian 39.2% | OVCAR-4 ovarian 21.8% | SK-OV-3 ovarian 94.7% | IGROV1 ovarian 52.1% | HS 578T breast 68.8% | NCI/ADR-RES ovarian 14.7%

NS(=O)(=O)c1ccc(NC(=O)CSc2ccc(-c3ccccc3)nn2)c(Br)c1
inactive: SR leukemia 85.9% | RPMI-8226 leukemia 83% | OVCAR-8 ovarian 38.3% | OVCAR-5 ovarian 90.4% | OVCAR-4 ovarian 53.8% | SK-OV-3 ovarian 98.7% | IGROV1 ovarian 93.8% | OVCAR-3 ovarian 24.9% | HS 578T breast 41.1% | NCI/ADR-RES ovarian 81.6%

CC1=N/C(=C\c2ccc(N(C)C)cc2)C(=O)N1CCc1ccc(S(N)(=O)=O)cc1
inactive: SR leukemia 86.4% | RPMI-8226 leukemia 87.1% | OVCAR-8 ovarian 97.9% | OVCAR-5 ovarian 116% | OVCAR-4 ovarian 99.7% | SK-OV-3 ovarian 95.3% | IGROV1 ovarian 103% | OVCAR-3 ovarian 109% | HS 578T breast 91.6% | NCI/ADR-RES ovarian 96.6%

COc1cccc(/C=N/NC(=O)c2ccc3nc(-c4ccc(Cl)cc4)[nH]c3c2)c1O
active: SR leukemia -36.8% | RPMI-8226 leukemia -50.5% | OVCAR-8 ovarian -84.6% | OVCAR-5 ovarian -63% | OVCAR-4 ovarian -36.3% | SK-OV-3 ovarian -84.6% | IGROV1 ovarian -77.2% | OVCAR-3 ovarian -87.4% | HS 578T breast -54.7%
inactive: NCI/ADR-RES ovarian 50.7%

COc1ccc(C(=O)/C=C/c2cc(C(F)(F)F)cc(C(F)(F)F)c2)cc1S(N)(=O)=O
active: SR leukemia 5.52% | RPMI-8226 leukemia 3.03% | OVCAR-8 ovarian -29.8% | OVCAR-5 ovarian -93.6% | OVCAR-4 ovarian -80% | IGROV1 ovarian -69% | OVCAR-3 ovarian -88.6% | HS 578T breast -12.8% | NCI/ADR-RES ovarian -34%
inactive: SK-OV-3 ovarian 20%

O=c1cc(-c2ccccc2)oc2cc(OCCCCNCc3ccccc3)cc(O)c12
inactive: OVCAR-8 ovarian 52.6% | OVCAR-5 ovarian 92.1% | OVCAR-4 ovarian 34.7% | SK-OV-3 ovarian 61.1% | IGROV1 ovarian 63.8% | OVCAR-3 ovarian 64.3% | HS 578T breast 39.6%
active: SR leukemia -29.7% | RPMI-8226 leukemia -22.6% | NCI/ADR-RES ovarian -68.4%

CCCn1c(=O)c2[nH]c(-c3ccc(OCc4nc5ccc(F)cc5[nH]4)cc3)nc2n(CCC)c1=O
inactive: SR leukemia 11.8% | RPMI-8226 leukemia 16.7% | OVCAR-5 ovarian 43.3% | IGROV1 ovarian 28.1% | NCI/ADR-RES ovarian 64.9%
active: OVCAR-8 ovarian -41.3% | OVCAR-4 ovarian -2.86% | SK-OV-3 ovarian -41.3% | OVCAR-3 ovarian 5.45% | HS 578T breast 0.819%

C=C[C@@]12CN3CC[C@]1(O)[C@@](C(=O)OC)(CO2)c1[nH]c2ccccc2c1C3
inactive: SR leukemia 75.5% | RPMI-8226 leukemia 46.9% | OVCAR-8 ovarian 62.8% | OVCAR-5 ovarian 49.2% | OVCAR-4 ovarian 62.3% | SK-OV-3 ovarian 115% | IGROV1 ovarian 95.2% | OVCAR-3 ovarian 61.6% | HS 578T breast 80.5% | NCI/ADR-RES ovarian 49.1%

O=C(CNc1nc(-c2ccccc2)cs1)Nc1cccc(Cl)c1
inactive: RPMI-8226 leukemia 26% | OVCAR-8 ovarian 32.1% | OVCAR-5 ovarian 40.9% | OVCAR-4 ovarian 32.5% | SK-OV-3 ovarian 37.7% | IGROV1 ovarian 29.4% | OVCAR-3 ovarian 32.2% | HS 578T breast 32.4% | NCI/ADR-RES ovarian 19.5%
active: SR leukemia -15%

Cn1c(O)c(N=Nc2nc(-c3cc4ccccc4oc3=O)cs2)c2cc(Br)ccc21
inactive: SR leukemia 71.7% | RPMI-8226 leukemia 96.6% | OVCAR-8 ovarian 79.2% | OVCAR-5 ovarian 86.5% | OVCAR-4 ovarian 80.9% | SK-OV-3 ovarian 57.7% | IGROV1 ovarian 64.2% | OVCAR-3 ovarian 96.4% | HS 578T breast 17.5% | NCI/ADR-RES ovarian 68.4%

C=C1CCC2C3(C)COC(c4c(F)cccc4F)OC3CCC2(C)C1C/C=C1/C(=O)OCC1O (stereo not given)
inactive: SR leukemia 14.8% | RPMI-8226 leukemia 15.3% | OVCAR-4 ovarian 12.4% | SK-OV-3 ovarian 54.7% | HS 578T breast 17.5%
active: OVCAR-8 ovarian -42.5% | OVCAR-5 ovarian -10% | IGROV1 ovarian -26.7% | OVCAR-3 ovarian -67.9% | NCI/ADR-RES ovarian -15.1%

CCCn1c(=O)c2[nH]c(-c3ccc(OCc4nc5ccc(C(F)(F)F)cc5[nH]4)cc3)nc2n(CCC)c1=O
active: OVCAR-8 ovarian -7.74%
inactive: SR leukemia 24.6% | RPMI-8226 leukemia 28.1% | OVCAR-5 ovarian 82.3% | OVCAR-4 ovarian 60% | SK-OV-3 ovarian 90.7% | IGROV1 ovarian 62.7% | OVCAR-3 ovarian 52.5% | HS 578T breast 33.4% | NCI/ADR-RES ovarian 55.8%

CC(=O)OC[C@@]1(C)C2CC[C@]3(C)C(CC=C4C5CC(C)(C)CC[C@]5(C(=O)Nc5ccccc5)CC[C@]43C)[C@@]2(C)C[C@@H](OC(C)=O)[C@@H]1OC(C)=O (stereo not given in full)
inactive: SR leukemia 17% | RPMI-8226 leukemia 10.7% | OVCAR-8 ovarian 32.7% | OVCAR-5 ovarian 81.4% | OVCAR-4 ovarian 33.4% | SK-OV-3 ovarian 45.2% | IGROV1 ovarian 45.1% | OVCAR-3 ovarian 38.9% | HS 578T breast 52.3% | NCI/ADR-RES ovarian 31.2%

Cn1cc(-c2cc(N)n3nc(-c4c[nH]c5ccc(Br)cc45)cc3n2)c2cccnc21
active: SR leukemia -23.6% | RPMI-8226 leukemia 3.37% | OVCAR-8 ovarian -68.8% | OVCAR-5 ovarian -87.4% | OVCAR-4 ovarian -42.2% | SK-OV-3 ovarian -72.6% | IGROV1 ovarian -69.8% | OVCAR-3 ovarian -78.9% | HS 578T breast -38.8% | NCI/ADR-RES ovarian -55.7%

N#Cc1c(-c2ccc(Cl)cc2)cc(-c2ccccc2)nc1OCc1ccccc1
inactive: SR leukemia 42.2% | RPMI-8226 leukemia 60.3% | OVCAR-8 ovarian 93% | OVCAR-5 ovarian 92.9% | OVCAR-4 ovarian 76.9% | SK-OV-3 ovarian 83.1% | IGROV1 ovarian 87% | OVCAR-3 ovarian 97.9% | HS 578T breast 85.2% | NCI/ADR-RES ovarian 76%
